Experimental data: PubChem BioAssay
Activity calls are given as the source filed them.

What was measured:
Albumin (Bos taurus) = Albumin (Bos taurus) (UniProt P02769); assay: bovine serum albumin binders on microarray, profiling panel, artefact control for SMM control protein annotation, biochemical, small-molecule microarray, Alexa647 label, 635/667 nm fluorescence (AID 1118); details: BSA-A647 binding, fluorescence 635 nm, higher = more signal;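 also: score merges 667 nm emission intensity and signal-to-noise per printed compound spot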
Sequence of Albumin (Bos taurus) (P02769 whole entry, looked up): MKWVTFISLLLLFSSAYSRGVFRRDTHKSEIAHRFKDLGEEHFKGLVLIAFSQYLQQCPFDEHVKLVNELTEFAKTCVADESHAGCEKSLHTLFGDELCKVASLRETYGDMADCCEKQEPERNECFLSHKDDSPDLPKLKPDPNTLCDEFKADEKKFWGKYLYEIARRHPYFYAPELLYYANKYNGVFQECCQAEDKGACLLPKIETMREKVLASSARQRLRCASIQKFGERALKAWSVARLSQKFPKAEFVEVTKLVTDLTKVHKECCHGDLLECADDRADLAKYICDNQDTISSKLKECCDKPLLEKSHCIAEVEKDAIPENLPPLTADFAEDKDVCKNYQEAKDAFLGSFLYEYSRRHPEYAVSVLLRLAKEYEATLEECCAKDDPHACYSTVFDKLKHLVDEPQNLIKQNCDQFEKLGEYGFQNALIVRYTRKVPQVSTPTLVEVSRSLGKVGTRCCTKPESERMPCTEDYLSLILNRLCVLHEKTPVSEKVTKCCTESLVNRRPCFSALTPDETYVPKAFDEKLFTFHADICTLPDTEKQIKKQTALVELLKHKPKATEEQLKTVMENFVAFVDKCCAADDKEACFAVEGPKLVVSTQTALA

[1] = small-molecule microarray binders of probe aXIP, primary screen, biochemical, NeuroSMM set, 635/667 nm fluorescence (AID 1119); details: higher = more signal, called active from +8 up or from −8 down;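 also: probe is the protein aXip251-270 applied at 1 µg/mL to compound-printed slides; binding of probe to printed compounds measured as 667 nm fluorescence plus signal to noise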
[2] = small-molecule binders of probe aNOTCH3, primary screen, biochemical, small-molecule microarray, 635/667 nm fluorescence (AID 1120); details: higher = more signal;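 also: probe is a biotin-tagged antibody raised against NOTCH3 rather than NOTCH3 protein; score merges spot fluorescence near 667 nm with spot signal to noise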
[3] = small-molecule binders of probe aNOTCH2, primary screen, biochemical, small-molecule microarray, 635/667 nm fluorescence (AID 1121); details: higher = more signal;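 also: score merges feature fluorescence read at 667 nm with its signal to noise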
[4] = molecular target: Carbonic anhydrase 2 (Homo sapiens) (UniProt P00918); assay: CAII small-molecule binders, profiling panel, biochemical, small-molecule microarray, Alexa647-labelled CAII (AID 1122); details: CAII-A647 binding fluorescence, higher = more signal
[5] = COS7 lysate on small-molecule microarray, probe aHis, 635 nm (AID 1123); details: COS7 cell lysate, fluorescence, higher = more signal;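 also: z-score combines 667nm fluorescence intensity with signal-to-noise per printed compound spot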
[6] = compound binding in COS7 lysate, probe aLAP1, primary screen, cell lysate, small-molecule microarray (AID 1124); details: probe aLAP1, fluorescence, higher = more signal;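 also: lysate comes from COS7 cells expressing LAP1 and is applied at 0.3 µg/mL; score merges spot fluorescence near 667 nm with signal-to-noise over triplicate slides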
Sam68 (KHDRBS1) = assay: Sam68 small-molecule binders, primary screen, biochemical, small-molecule microarray, 635 nm fluorescence (AID 1125); details: small-molecule microarray binding, higher = more signal;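 also: score merges 667 nm channel intensity with signal to noise over triplicate slides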
[7] = tested on: Chordin-like protein 2 (CHRDL2); assay: CHRDL2 small-molecule binders, primary screen, biochemical, small-molecule microarray, 635 nm fluorescence (AID 1126); details: small-molecule microarray binding, fluorescence 635 nm; higher = more signal;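 also: printed compound slides probed with Chrdl2 protein at 4 µg/mL for 1 h at 4 C; score merges 667 nm emission intensity with signal to noise over three replicate slides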
[8] = molecular target: Concanavalin-A (Canavalia ensiformis) (UniProt P02866); assay: ConA small-molecule binders, primary screen, artefact control for SMM control protein annotation, biochemical, small-molecule microarray, Alexa647 label, 635 nm (AID 1127); details: ConA-A647 binding fluorescence, higher = more signal;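 also: z combines 667 nm emission intensity with signal-to-noise across three replicate slides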
Sequence of Concanavalin-A (Canavalia ensiformis) (P02866 whole entry, looked up): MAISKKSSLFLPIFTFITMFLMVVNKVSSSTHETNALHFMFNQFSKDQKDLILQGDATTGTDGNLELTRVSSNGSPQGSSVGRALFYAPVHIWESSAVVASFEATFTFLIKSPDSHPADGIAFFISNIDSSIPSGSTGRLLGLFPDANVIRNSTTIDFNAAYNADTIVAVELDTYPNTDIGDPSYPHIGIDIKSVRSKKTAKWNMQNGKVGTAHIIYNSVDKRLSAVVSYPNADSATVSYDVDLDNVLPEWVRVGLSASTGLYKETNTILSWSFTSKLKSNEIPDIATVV

Structure (SMILES)	composite z-score (Albumin (Bos taurus))	composite Z-score [1]	composite z-score [2]	composite z-score [3]	composite z-score [4]	composite z-score [5]	composite z-score [6]	composite z-score (Sam68 (KHDRBS1))	composite z-score [7]	composite z-score [8]
C[C@H]1C2[C@H](Cc3ccccc3)NC(=O)[C@]23C(=O)N[C@H](Cc2ccccc2)C(=O)N[C@H](Cc2ccccc2)C(=O)NC/C=C/CCC/C=C/C3[C@@H]2O[C@]12C (stereo not given in full)	0.63	0.312 (inactive)	-0.246	-0.115	0.312	1.25	0.338	0.179	0.8	0.472
COc1ccc(CCNC(=O)[C@@]2(C)c3ccccc3C(=O)N(Cc3ccccc3)[C@H]2c2ccc(CO)cc2)cc1	0.365	0.247 (inactive)	0.178	-0.116	0.446	1.51	0.941	1.16	0.594	1.14
CN1C(=O)C2C=CC(C(O)C(C)(C)C)N(Nc3ccccc3)C2C1=O (stereo not given)	0.494	0.914 (inactive)	-0.217	-0.029	0.847	2.78	-0.519	-0.141	-0.156	-0.127
CC(=O)N1Cc2ccccc2C[C@@]2(N=C(c3ccc(OCCCO)cc3)O[C@H]2c2ccccc2)C1=O	-0.0471	0.0748 (inactive)	0.22	0.139	0.709	3.18	1.24	1.3	0.611	1.17
COc1ccc([Si](C)(C)[C@H]2[C@H](CCO)O[C@@]3(C(=O)N(Cc4ccccc4)c4ccc(N5C(=O)COc6ccccc65)cc43)[C@@H]2C)cc1	0.449	0.412 (inactive)	-0.0431	-0.0552	0.443	0.69	0.11	-0.101	-0.516	0.211
CCN(CC)c1ccc(N2CC=CC34O[C@@H]5C=CCCOC(=O)C5[C@H]3C(=O)N(CCCO)[C@@H]4C2=O)cc1 (stereo not given in full)	-0.87	-0.0662 (inactive)	-0.0387	-0.102	-0.177	-0.291	-0.332	-0.876	-0.218	-2.31
[N-]=[N+]=NCc1ccccc1C[C@@]1(C(=O)NCc2ccccc2)N=C(c2ccc(OCCCO)cc2)O[C@@H]1c1ccccc1CN=[N+]=[N-]	0.684	0.936 (inactive)	0.328	0.273	0.669	2.21	0.745	1.3	-0.106	1
COCCOC(=O)N1C(=O)[C@@]2(c3cc(C#CC4=CCCCC4)ccc31)[C@H](C(=O)N1CCN(c3ncccn3)CC1)[C@H]1C(=O)O[C@H](c3ccccc3)[C@H](c3ccccc3)N1[C@@H]2c1ccc(OCCO)cc1	0.565	-0.274 (inactive)	-0.0345	0.108	0.278	0.676	0.358	1.17	0.926	1.04
CS(=O)(=O)CCOC(=O)C1=CC(c2ccc(CO)cc2)=CC(c2cccs2)N(Cc2cccc(OC(F)(F)F)c2)C=C1C(=O)OCCS(C)(=O)=O (stereo not given)	0.735	-0.0662 (inactive)	0.152	-0.0259	0.664	1.68	0.442	1.13	0.217	0.911
CN(C)CCCCCCNC(=O)[C@@H]1C[C@@H]2C(=O)NCC(=O)N2[C@@H]1c1cccc(OCCO)c1	-0.615	1.04 (inactive)	0.113	-0.0519	0.63	2.54	0.212	1.3	1.35	1.22
CCCNC(=O)[C@@]1(C)c2ccccc2C(=O)N(Cc2ccc(OC(F)(F)F)cc2)[C@H]1c1ccc(CO)cc1	0.132	2.11 (inactive)	-0.0397	-0.0035	0.267	-0.517	0.727	0.565	-0.602	0.949
O=C1OCCC/C=C\[C@H]2OC34C=CCN(CCN5CCOCC5)C(=O)[C@H]3N(CCO)C(=O)[C@@H]4C12 (stereo not given in full)	0.394	0.0421 (inactive)	-0.346	-0.211	0.866	-0.0995	-0.0129	-0.779	-0.601	-1.09
C=C[C@H](OC)[C@@H](OC(=O)Nc1ccc(SC)cc1)c1ccc(OCCO)cc1	0.383	0.651 (inactive)	-0.15	-0.0956	0.503	1.45	0.503	0.904	0.0669	0.713
CC(C)[C@H]1COC(=O)N1C(=O)[C@H]1[C@@H](c2ccccc2)N(c2ccccc2)O[C@@H]1C	0.15	1.77 (inactive)	0.0893	-0.125	-0.004	0.409	-0.066	0.618	0.827	0.609
NC(=O)[C@]1(Cc2ccccc2)N=C(c2ccc(OCCCO)cc2)O[C@@H]1c1ccccc1	0.532	0.702 (inactive)	0.106	0.0959	0.865	2.53	0.583	0.827	-0.0464	0.587
C=C(C)[C@@H]1CC=C(C(O)C2C=CC3C(=O)N(Cc4ccccc4)C(=O)C3N2n2cnnc2)CC1 (stereo not given in full)	0.936	-0.619 (inactive)	0.0297	-0.0907	0.751	0.341	-0.24	-0.0341	-0.918	0.317
C=CCN1C(=O)[C@@]2(O[C@@H](CCO)[C@H]([Si](C)(C)c3ccc(OC)cc3)[C@H]2C)c2cc(N3C(=O)COc4ccccc43)ccc21	0.277	0.69 (inactive)	-0.141	-0.14	0.277	1.4	0.0661	1.29	-0.317	0.973
[N-]=[N+]=NCc1ccccc1C[C@]1(C(N)=O)N=C(c2ccc(OCCCO)cc2)O[C@H]1c1ccccc1N=[N+]=[N-]	0.421	-0.338 (inactive)	0.327	0.0185	0.513	1.46	0.312	1.23	-0.652	1.09
NC(=O)NCC#Cc1ccc2c(c1)[C@]1(C(=O)N2)[C@H](c2ccccc2OCCO)N2[C@H](c3ccccc3)[C@H](c3ccccc3)OC(=O)[C@H]2[C@@H]1C(=O)N1CCCCCCC1	0.0389	4.09 (inactive)	1.72	0.813	0.951	3.72	1.86	1.29	1.05	1.11
CCN(CC)c1ccc(N2CC=CC34O[C@@H]5C=CCOC(=O)[C@@H]5[C@H]3C(=O)N(CCCCCO)[C@@H]4C2=O)cc1 (stereo not given in full)	0.347	1.21 (inactive)	-0.193	-0.146	0.861	1.17	1.04	-0.0514	-1	-1.47
O=C1O[C@@H](c2ccccc2)[C@@H](c2ccccc2)N2[C@@H](c3ccc(O)cc3)[C@]3(C(=O)Nc4ccccc43)[C@@H](C(=O)N3CCCCCCC3)[C@H]12	0.875	5.98 (inactive)	1.82	0.464	0.89	3.78	1.14	1.29	1.11	1.17
C=CCN1C(=O)[C@]2(COC(c3ccc(OCCCO)cc3)=N2)Cc2ccccc21	0.284	-0.586 (inactive)	-0.0362	-0.0583	0.627	2.78	1.11	0.487	0.0453	0.953
Cc1ccc(N2C(=O)c3ccccc3[C@@H](C(=O)NCC(C)C)[C@@H]2c2ccc(CO)cc2)nc1	-0.795	-0.204 (inactive)	-0.465	-0.166	0.806	0.121	0.474	-0.205	-0.323	-0.418
C=CC[C@@]1(C(=O)NCc2ccccc2)N=C(c2ccc(OCCCO)cc2)O[C@@H]1c1ccccc1CN=[N+]=[N-]	0.889	1.01 (inactive)	0.525	0.117	0.721	2.95	0.88	1.26	-0.58	1.03
[N-]=[N+]=Nc1ccccc1C[C@]1(C(=O)N2CCCCC2)N=C(c2ccc(OCCCO)cc2)O[C@H]1c1ccccc1N=[N+]=[N-]	0.94	0.121 (inactive)	0.311	0.252	0.623	2.91	1.17	1.29	-0.292	0.979
COc1ccc(C#Cc2ccc3c(c2)[C@]2(C(=O)N3)[C@H](C(=O)N3CCN(c4ncccn4)CC3)[C@H]3C(=O)O[C@H](c4ccccc4)[C@H](c4ccccc4)N3[C@@H]2c2ccc(O)cc2)cc1	0.413	0.345 (inactive)	-0.184	0.0086	0.327	1.19	0.76	1.3	0.7	1.05
COC(=O)[C@@]1(Cc2ccc(OC)cc2)[C@H]2c3cc(C(=O)N4CCCC4)n(C[C@H](O)CO)c3C[C@H]2CN1C(=O)c1ccccc1	0.947	0.509 (inactive)	0.0824	0.0817	0.869	1.62	0.226	-0.0743	-0.229	0.556
O=C1C2C=CC(C(O)c3ccccn3)N(Nc3ccccc3F)C2C(=O)N1c1ccccc1 (stereo not given)	0.127	-0.21 (inactive)	-0.0918	-0.111	0.766	0.596	0.753	0.0702	0.194	0.634
CC(C)C(CO)N1C(=O)[C@@H]2[C@H]3C(=O)OCC=C[C@H]3OC23C=CCN(c2ccc4ccccc4c2)C(=O)[C@@H]13 (stereo not given in full)	-0.524	0.508 (inactive)	-0.193	-0.155	0.561	-0.572	0.42	-0.878	-1.32	-0.362
COCCOC(=O)N1C(=O)[C@@]2(c3cc(C#CCCO)ccc31)[C@H](c1ccc(O)cc1)N1[C@H](c3ccccc3)[C@H](c3ccccc3)OC(=O)[C@H]1[C@@H]2C(=O)N1CCCCCCC1	0.0837	1.11 (inactive)	0.489	0.0931	0.431	0.666	0.642	1.3	0.755	1.1
